Measurements from PubChem BioAssay (NCI).
The panel holds about 83,000 compounds, 20% with a hit somewhere; the sample as a whole holds those more often.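 Cells were grown in 96-well plates and exposed to the test compound at a single concentration for 48 hours; results are reported as percent growth, with values below 10 considered active.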 Active and inactive are the calls of the source.

Assays:
Assay in all cases: NCI-60 one-dose screen, 48 h (100 = growth as untreated, 0 = no growth, -100 = all killed)
Details in all cases: 10 µM unless noted
[1] = tested on: T-47D breast
[2] = tested on: BT-549 breast
[3] = tested on: MDA-MB-435 melanoma
[4] = tested on: SW-620 colon
[5] = tested on: MCF7 breast
[6] = tested on: HCT-116 colon
[7] = tested on: HCC-2998 colon
[8] = tested on: KM12 colon

Measured: growth

Cc1ccc(/C=N/Nc2nc(Nc3ccccc3)nc(Nc3ccc(S(N)(=O)=O)cc3)n2)cc1
inactive: [1] 54.5% | [2] 76.5% | [3] 69.4% | [4] 92.3% | [5] 26.5% | [6] 51.3% | [7] 74.1% | [8] 66%

CC(=O)N1N=C(c2cc3ccccc3oc2=O)CC1c1cn(-c2ccccc2)nc1-c1ccc(C)cc1 (stereo not given)
inactive: [1] 96.4% | [2] 117% | [3] 102% | [4] 98.8% | [5] 90.8% | [6] 92.1% | [7] 106% | [8] 98.6%

CN1c2ccccc2Sc2cc(/C=N/Nc3ccnc4cc(Cl)ccc34)ccc21
inactive: [1] 87.4% | [2] 99% | [3] 62.9% | [4] 84.8% | [5] 49.4% | [6] 57.3% | [7] 110% | [8] 86.8%

O=c1nc(Nc2ccc([N+](=O)[O-])cc2O)sc2ccccc12
inactive: [1] 31.1% | [2] 50.6% | [4] 22.3% | [5] 18.1% | [6] 20.2% | [7] 62.4% | [8] 23.9%
active: [3] -42.9%

COc1cc2c3c(cc4c5c(ccc4c3c1OC)OCO5)N(CCN(C)C)C2=O
active: [1] -5.03% | [2] -6.3% | [3] -18.5% | [4] 7.13% | [5] 0.153% | [6] -12.2% | [7] -45.3% | [8] 8.95%

CCC1=Cc2c(OC)cccc2OC12C=Cc1c(OC)cccc1O2 (stereo not given)
active: [3] -18.8% | [6] 8.84% | [7] 2.34%
inactive: [1] 46.8% | [2] 46.6% | [4] 30% | [5] 10.8% | [8] 12.4%

COc1cc(-c2nc(-c3ccccc3)[nH]c2-c2ccnc(NCCCNS(=O)(=O)c3ccc(C)cc3)n2)ccc1F
inactive: [1] 57.3% | [2] 119% | [3] 68.5% | [4] 108% | [5] 65.4% | [6] 72.3% | [7] 153% | [8] 90.1%

O=C1/C(=C/c2cc(F)cc(F)c2)Cc2cc3c(cc21)OCO3
active: [3] -44.3%
inactive: [1] 47.6% | [2] 35.4% | [4] 28.1% | [5] 29% | [6] 26.8% | [7] 65% | [8] 34.6%

CC(=O)Nc1cc(N2CCOCC2)c2nc(NC(=O)c3[nH]c(C)c(Cl)c3Cl)sc2c1
inactive: [1] 46.9% | [2] 74.1% | [3] 59% | [4] 84.4% | [5] 67.1% | [6] 68.5% | [7] 109% | [8] 82.4%

Cn1cc(-c2nnc(N)nc2-c2c[nH]c3ccc(Br)cc23)c2cc(Br)ccc21
inactive: [1] 88% | [2] 91.1% | [3] 93.7% | [4] 112% | [5] 90.7% | [6] 98.8% | [7] 114% | [8] 99.4%

Cc1ccc(NC2=C(Cl)C(=O)c3nc(C)ccc3C2=O)c(C)c1
active: [1] -46.1% | [3] -90% | [4] -29.4% | [5] -64.4% | [6] -67.7%
inactive: [2] 62.9% | [7] 64.6% | [8] 44.9%

O=C(/C=C/c1cccc(F)c1)c1cccc(OCCCOc2cccc(C(=O)/C=C/c3cccc(F)c3)c2)c1
active: [6] -80.3%
inactive: [1] 69.8% | [2] 72.1% | [3] 99.8% | [4] 14.3% | [5] 10.2% | [7] 44.2% | [8] 32.6%

Brc1ccc2[nH]cc(-c3nn4cc(-c5nccs5)nc4s3)c2c1
active: [6] -81.7%
inactive: [1] 29.7% | [2] 62.6% | [3] 12.9% | [4] 25.2% | [5] 33.9% | [7] 36.7% | [8] 21%

O=C(CSc1nc2ccccc2c(=O)n1-c1ccccc1)N/N=C/c1ccc(Oc2ccc(Cl)cc2)cc1
inactive: [1] 82.5% | [2] 69.9% | [3] 84.6% | [4] 43.1% | [5] 64.5% | [7] 95.4% | [8] 83.7%
active: [6] 5.62%

COc1cc(C(C)=C(c2ccc(OCCN(C)C)cc2)c2ccc(OCCN(C)C)cc2)ccc1F
inactive: [1] 93.4% | [2] 107% | [3] 108% | [4] 104% | [5] 93.8% | [6] 107% | [7] 100% | [8] 109%

CCCCCC[n+]1ccc(SCC(=O)n2ccc3ccccc32)c2ccccc21
inactive: [1] 59.1% | [2] 73.2% | [3] 101% | [4] 92.1% | [5] 75.6% | [6] 73.2% | [7] 92.8% | [8] 84.3%

CCCCc1nc2c(N)nc3ccccc3c2n1Cc1ccc(OC)cc1
inactive: [1] 65.3% | [2] 72% | [3] 84% | [4] 68.6% | [5] 59.7% | [6] 32.5% | [7] 85.5% | [8] 83.1%

CN1CCN(c2ccc(Nc3nc(NCCCNS(=O)(=O)c4ccccc4)c4sccc4n3)cc2)CC1
inactive: [1] 36.8% | [2] 62.1% | [3] 50.6% | [4] 52.5% | [5] 35.5% | [6] 16.7% | [7] 60.4% | [8] 73.3%

C=C(C)[C@@H]1CC[C@]2(C(=O)NC3CCCCC3)CC[C@]3(C)[C@H](CC[C@@H]4[C@@]5(C)CC[C@H](N)C(C)(C)[C@@H]5CC[C@]43C)[C@@H]12
inactive: [1] 80.6% | [2] 106% | [3] 98% | [4] 75.4% | [5] 24.5% | [7] 92.1% | [8] 95.8%
active: [6] 7.83%

CCCCCCN1C=C/C(=C\C(=O)n2ccc3ccccc32)c2ccccc21
inactive: [1] 31.1% | [2] 65% | [3] 84% | [4] 79.2% | [5] 29.2% | [6] 48.4% | [7] 34.6% | [8] 67.1%

CC(=O)OC[C@@]12Oc3c(cccc3-c3ccc(O)c4c3O[C@]3(COC(C)=O)C(=C4O)C(=O)C[C@H](C)[C@@H]3OC(C)=O)C(O)=C1C(=O)C[C@H](C)[C@@H]2OC(C)=O
inactive: [3] 13% | [4] 17.8% | [6] 10.8% | [7] 23.7%
active: [1] 4.37% | [2] -1.88% | [5] 5.84% | [8] 8.74%

Cn1cc(-c2cc3ncnc(Nc4ccc(CC(=O)Nc5nc(C(C)(C)C)cs5)cc4)c3s2)cn1
inactive: [2] 61.3% | [3] 54.6% | [4] 53.8% | [5] 41.8% | [6] 39% | [7] 74.6% | [8] 13.2%
active: [1] 3.67%

CC(=O)C1=C(C)NC(NNc2ccccc2)=NC1c1ccc([N+](=O)[O-])cc1 (stereo not given)
inactive: [1] 83.3% | [2] 103% | [3] 77% | [4] 73.6% | [5] 75% | [6] 85.7% | [7] 97% | [8] 67.3%

COc1ccc(C(=NNS(=O)(=O)c2ccc(C)cc2)c2ccccc2)cc1OC
inactive: [1] 90% | [2] 112% | [3] 106% | [4] 101% | [5] 91.4% | [6] 96.3% | [7] 102% | [8] 105%

CN1CCC[C@]2(C)[C@H]3CC[C@@H]4[C@@H]5[C@H]6OC[C@@]5(CCC6(C)C)CC[C@@]4(C)[C@]3(C)CC[C@H]2C1(C)C
active: [5] 8.03%
inactive: [1] 54.9% | [2] 96.8% | [3] 69.8% | [4] 23.2% | [6] 15.4% | [7] 45.8% | [8] 79.1%

O=C(COc1ccc(/C=C2\C(=O)Nc3ccc(Cl)cc32)cc1)Nc1ccc(Cl)cc1
inactive: [1] 68.8% | [2] 70.2% | [3] 55.6% | [4] 45.5% | [5] 56.3% | [6] 15.9% | [7] 89% | [8] 43.2%

CCN(CC)c1ccc(/C=N/NC(=O)c2ccc(S(N)(=O)=O)cc2)cc1
inactive: [1] 26% | [2] 26.3% | [3] 33% | [4] 40.4% | [6] 21.5% | [7] 43% | [8] 21%
active: [5] 7.83%

Cc1cc2nc3c4cc(C#N)ccc4n(CCN(C)C)c3nc2cc1C
active: [2] -28.3% | [3] -27.4% | [4] -9.39% | [5] 2.34% | [6] -33.3% | [7] -73% | [8] -3.36%
inactive: [1] 20.2%

CC1(C)C=Cc2cc(/C(N)=N/C(N)=N/c3nc4ccccc4s3)ccc2O1
inactive: [1] 77.6% | [2] 86.1% | [3] 99.3% | [4] 102% | [5] 67.2% | [6] 59.2% | [7] 109% | [8] 61.5%

Cc1ccccc1Nc1nc(SC(C)C)nc(-c2ccccc2)c1C#N
active: [6] 2.97%
inactive: [1] 88.1% | [2] 97.1% | [3] 44.9% | [4] 43.1% | [5] 51.6% | [7] 86.4% | [8] 94.2%
